Inconclusive results are not listed. Active and inactive are the calls of the source. Calls come from the whole dose curve; as a rule, active = well fitted curve in the direction sought with a large enough effect; inconclusive = small, poorly fitted or top-dose-only effect, or another doubt; inactive = no such curve, though single readings can be large; an effect the other way counts as inactive or inconclusive.
How the values were obtained:
[1] = qHTS of pediatric cancer cell lines to identify multiple opportunities for drug repurposing: Primary screen for SK-N-MC cells (AID 1347093); note: potency is the fitted concentration of half-maximal effect
Outline: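 Metabolically active cells were quantified by ATP-dependent luminescence (CellTiter-Glo, 15 min at room temperature) following 48 h treatment. Cells had been plated at 500-1,000 per well and settled for 5 h beforehand.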

[2] = qHTS of pediatric cancer cell lines to identify multiple opportunities for drug repurposing: Primary screen for U-2 OS cells (AID 1347096); note: nearly all actives have a fitted effect of over 50% in size
Outline: (§1)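 Viability after 48 h compound treatment at 37C, 500-1,000 cells/well, read as ATP luminescence with CellTiter-Glo. Primary screens used 11-point (MIPE, 0.78 nM-46 µM) or 8-point (NPC, 0.59 nM-46 µM) final concentrations; follow-up screens used 11-point dilutions.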

[3] = qHTS of pediatric cancer cell lines to identify multiple opportunities for drug repurposing: Primary screen for Saos-2 cells (AID 1347097); note: nearly all actives have a fitted effect of over 40% in size; note: potency is the fitted concentration of half-maximal effect
Outline: (§2)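 Phenotypic viability qHTS, 48 h compound exposure, CellTiter-Glo luminescence read-out; multi-concentration dosing so that potency and efficacy derive directly from the primary screen's curves.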

[4] = qHTS of pediatric cancer cell lines to identify multiple opportunities for drug repurposing: Primary screen for LAN-5 cells (AID 1347100); note: potency is the fitted concentration of half-maximal effect
Outline: as §1

[5] = qHTS of pediatric cancer cell lines to identify multiple opportunities for drug repurposing: Primary screen for Rh18 cells (AID 1347102); note: nearly all actives have a fitted effect of over 65% in size
Outline: as §1

[6] = qHTS of pediatric cancer cell lines to identify multiple opportunities for drug repurposing: Primary screen for NB-EBc1 cells (AID 1347095); note: potency is the fitted concentration of half-maximal effect
Outline: as §2

[7] = qHTS of pediatric cancer cell lines to identify multiple opportunities for drug repurposing: Primary screen for NB1643 cells (AID 1347099); note: nearly all actives have a fitted effect of over 50% in size; note: potency is the fitted concentration of half-maximal effect
Outline: as §2

[8] = qHTS of pediatric cancer cell lines to identify multiple opportunities for drug repurposing: Primary screen for SK-N-SH cells (AID 1347098); note: nearly all actives have a fitted effect of over 65% in size; note: potency is the fitted concentration of half-maximal effect
Outline: (§3)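 Cells (500-1,000/well) rested 5 h, then received compounds for 48 h; metabolically active cells were measured by CellTiter-Glo luminescence. Final concentrations spanned up to 46 µM (MIPE, 11-point) or 0.59 nM-46 µM (NPC, 8-point) in primary screens, 11-point in follow-ups.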

[9] = qHTS of pediatric cancer cell lines to identify multiple opportunities for drug repurposing: Primary screen for BT-12 cells (AID 1347101); note: nearly all actives have a fitted effect of over 25% in size; note: potency is the fitted concentration of half-maximal effect
Outline: as §3

[10] = qHTS of pediatric cancer cell lines to identify multiple opportunities for drug repurposing: Primary screen for BT-37 cells (AID 1347094); note: potency is the fitted concentration of half-maximal effect
Outline: as §2

Measured: Potency

CC=C(C)C(=O)N[C@@H](c1ccccc1)[C@@H](O)C(=O)O[C@H]1C[C@@]2(O)[C@@H](OC(=O)c3ccccc3)[C@@H]3[C@]4(OC(C)=O)CO[C@@H]4C[C@H](O)[C@@]3(C)C(=O)[C@H](OC(C)=O)C(=C1C)C2(C)C
inactive: [2] | [5]
active: [1] 0.001 µM | [3] 0.0132 µM | [4] 0.001 µM

CO/C=C(/C(=O)OC)c1ccccc1Oc1cc(Oc2ccccc2C#N)ncn1
active: [1] 17.2 µM | [6] 27.3 µM | [4] 21.7 µM

CC(=O)O[C@@]12CO[C@H]1C[C@H](O)[C@@]1(C)C(=O)[C@H](O)C3=C(C)[C@@H](O)C[C@@](O)([C@@H](OC(=O)c4ccccc4)[C@@H]21)C3(C)C
inactive: [2] | [7] | [5]
active: [1] 1.32 µM | [6] 2.09 µM | [3] 2.64 µM | [4] 2.64 µM

CCCCCC[C@H]1C(=O)O[C@H](C)[C@H](NC(=O)c2cccc(NC=O)c2O)C(=O)O[C@@H](C)[C@@H]1OC(=O)CC(C)C
inactive: [2] | [8]
active: [1] 0.0469 µM | [6] 0.0235 µM | [3] 11.8 µM | [7] 23.5 µM | [9] 0.122 µM

CC(=Cc1csc(C)n1)[C@@H]1C[C@H]2O[C@@H]2CCC[C@H](C)[C@@H](O)[C@@H](C)C(=O)C(C)(C)[C@@H](O)CC(=O)O1
active: [1] 0.001 µM | [6] 0.001 µM | [3] 0.001 µM | [4] 0.001 µM
inactive: [2] | [8] | [5]

O=C(N[C@H]1CN2CCC1CC2)c1ccc(Cl)cc1
inactive: [6] | [2] | [4] | [9]
active: [1] 1.66 µM | [8] 6.81 µM | [7] 2.64 µM

Nc1ccc(Cl)cc1N
inactive: [1] | [2] | [7] | [9] | [5]
active: [4] 24.3 µM

O=C(O)CNC(=O)c1c(O)c2ccccc2n(Cc2ccccc2)c1=O
not listed: [1] | [6] | [9]
inactive: all other assays above

NC1=NC(=O)N2CC12 (stereo not drawn)
inactive: [6] | [2] | [8] | [7]
active: [10] 19.3 µM | [3] 13.2 µM | [9] 21.7 µM

C[C@](O)(COc1ccc(C#N)cc1)C(=O)Nc1ccc(C#N)c(C(F)(F)F)c1
active: [7] 23.5 µM
inactive: [2] | [5]

C#C[C@]1(O)C=C[C@@H]2[C@@H]3CCC4=CC(=O)CC[C@@H]4[C@H]3CC[C@@]21CC
active: [7] 8.33 µM
inactive: [10] | [2] | [3] | [8] | [4]

CCN1C[C@]2(OC(=O)c3ccccc3NC(C)=O)CC[C@H](OC)[C@@]34[C@H]5CC6[C@@H](OC)C[C@](O)(C(C[C@@H]23)[C@@H]14)[C@@]5(O)[C@@H]6OC
inactive: [10] | [6] | [2] | [3] | [4] | [5]

CCCN1CCO[C@@H]2c3cc(O)ccc3OC[C@@H]21
inactive: [2] | [3] | [5]
active: [10] 21.7 µM | [6] 16.6 µM | [8] 21.5 µM | [4] 14.8 µM
